Screens from PubChem BioAssay.
sEH inh: soluble epoxide hydrolase inhibitors, primary screen, biochemical, human sEH; inhibition, % at 2 µM; recombinant human sEH enzymatic activity assay; 0.34% of 91,000 active; Bifunctional epoxide hydrolase 2 (Homo sapiens), P34913; in the data active means inhibition above about 80%
Target sequence (P34913 whole entry, looked up): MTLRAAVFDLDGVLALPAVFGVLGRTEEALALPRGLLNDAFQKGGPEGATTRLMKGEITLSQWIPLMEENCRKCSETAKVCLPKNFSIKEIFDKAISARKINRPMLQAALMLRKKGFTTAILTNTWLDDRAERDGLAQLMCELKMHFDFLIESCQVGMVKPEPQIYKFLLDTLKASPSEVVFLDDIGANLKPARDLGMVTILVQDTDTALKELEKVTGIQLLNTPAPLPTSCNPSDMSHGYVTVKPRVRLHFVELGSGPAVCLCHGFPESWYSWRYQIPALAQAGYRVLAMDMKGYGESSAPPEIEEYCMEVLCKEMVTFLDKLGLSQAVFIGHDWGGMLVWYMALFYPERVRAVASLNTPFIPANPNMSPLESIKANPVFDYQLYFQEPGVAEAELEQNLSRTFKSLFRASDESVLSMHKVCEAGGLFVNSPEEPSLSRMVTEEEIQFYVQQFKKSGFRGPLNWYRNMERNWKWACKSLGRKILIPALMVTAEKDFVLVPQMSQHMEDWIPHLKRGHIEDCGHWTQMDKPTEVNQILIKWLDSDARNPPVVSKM
IL1B NFkB inh: inhibitors of IL-1B driven NFkB p65 nuclear import, primary screen, imaging, HUVEC, IL-1B stimulus, high-content imaging | HUVEC IL-1B NFkB p65 nuclear translocation imaging | inhibition, % at 2 µM | 0.43% of 94,000 active;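 active means inhibition above about 30% together with a positive call from visual inspection of the well image, limit read from the data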;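 further: nuclear over cytoplasmic p65 intensity ratio measured by imaging; 0% = IL-1B stimulated DMSO wells and 100% = unstimulated DMSO wells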
sEH act: soluble epoxide hydrolase activators, primary screen, biochemical, human sEH; Bifunctional epoxide hydrolase 2 (Homo sapiens), P34913; purified human sEH enzymatic activity, activator screen; activation, % at 2 µM; 0.04% of 91,000 active; in the data active means activation above about 37%
IL1B cytotox: cytotoxicity in IL-1B stimulated HUVEC, primary screen, cytotoxicity control for IL-1B NFkB translocation project, imaging, Hoechst nuclear count, IL-1B stimulus | HUVEC cell count loss | cell count reduction, % at 2 µM | 0.41% of 94,000 active | AID 845, 2007;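 active means cell count reduction more than 3 SD above the screen-wide mean, cut at about 70% in these data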;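 further: normalized per plate to untreated control cells as the no-loss baseline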
IL1B NFkB pot: enhancers of NFkB p65 translocation in HUVEC – imaging, IL-1B stimulus, high-content imaging, primary screen; HUVEC IL-1B NFkB p65 nuclear translocation imaging; activation, % at 2 µM; 0.3% of 94,000 active;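 active means activation above 40%, about the mean plus 3 SD, also judged a hit on visual image review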;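 further: percent activation is computed from the nuclear over cytoplasmic p65 intensity ratio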
Numbers without * were called inactive. Sampled rows, rich in hits. Any-hit rate of the full collection: about 1.2%.

Results for Cc1noc(C)c1CSc1nc2sc(C)c(C)c2c(=O)n1-c1ccccc1 ?
sEH inh: 5; IL1B NFkB inh: 5; sEH act: -6; IL1B cytotox: -2; IL1B NFkB pot: -5

Results for COc1ccc(CCn2c(=S)[nH]c3cc(C(=O)NCc4ccco4)ccc3c2=O)cc1OC ?
sEH inh: 29; IL1B NFkB inh: 0; sEH act: -29; IL1B cytotox: 37; IL1B NFkB pot: 0

What do the screens show for `O=C(Nc1ccc2c(c1)OCCO2)NC1CCCCC1`?
sEH inh: 89*; IL1B NFkB inh: -15; sEH act: -89; IL1B cytotox: -43; IL1B NFkB pot: 15

How did COCCCNC(=O)Cn1nnc(-c2ccc(NC(=O)c3ccccc3F)cc2)n1 do in these assays?
sEH inh: 3; IL1B NFkB inh: 43*; sEH act: 0; IL1B cytotox: -13; IL1B NFkB pot: -43

Results for O=C(NCCc1ccncc1)C(F)(F)F ?
sEH inh: 0; IL1B NFkB inh: 72*; sEH act: -1; IL1B cytotox: -40; IL1B NFkB pot: -72

What do the screens show for `CC1(c2ccc(Cl)cc2Cl)OCC(Cn2ccnc2)O1` (stereo not drawn)?
sEH inh: 3; IL1B NFkB inh: -8; sEH act: -5; IL1B cytotox: -23; IL1B NFkB pot: 8

What do the screens show for `CC1(C)Cc2c(cnn2-c2ccccc2)-c2c1c1ccccc1n2CC(O)CCl` (stereo not drawn)?
sEH inh: -13; IL1B NFkB inh: 13; sEH act: 13; IL1B cytotox: 91*; IL1B NFkB pot: -13

What do the screens show for `Cc1ccc(-c2nnc(-c3ccccc3)o2)cc1`?
sEH inh: -6; IL1B NFkB inh: 72*; sEH act: 6; IL1B cytotox: 10; IL1B NFkB pot: -72

Results for O=C(CCCN1C(=O)c2ccccc2C1=O)Nc1ccc(S(=O)(=O)N2CCCCC2)cc1 ?
sEH inh: 89*; IL1B NFkB inh: -22; sEH act: -89; IL1B cytotox: -121; IL1B NFkB pot: 22

How did O=C1CC(=O)N(Cc2ccco2)C(=S)N1 do in these assays?
sEH inh: 2; IL1B NFkB inh: 32*; sEH act: -1; IL1B cytotox: 5; IL1B NFkB pot: -32

How did COc1cccc(OCCCOc2ccccc2C(C)C)c1 do in these assays?
sEH inh: 2; IL1B NFkB inh: 1; sEH act: 0; IL1B cytotox: -33; IL1B NFkB pot: -1

How did COc1ccc(C(=O)NCCSCc2ccccc2C)cc1 do in these assays?
sEH inh: 28; IL1B NFkB inh: -1; sEH act: -30; IL1B cytotox: -36; IL1B NFkB pot: 1

How did C/C(=N\OC(=O)c1ccc(F)cc1)c1nccs1 do in these assays?
sEH inh: -1; IL1B NFkB inh: 0; sEH act: 1; IL1B cytotox: 5; IL1B NFkB pot: -1

How did O=C(CN1CCOCC1)Nc1scc(-c2ccccc2)c1C(=O)N1CCOCC1 do in these assays?
sEH inh: -5; IL1B NFkB inh: 5; sEH act: 4; IL1B cytotox: -10; IL1B NFkB pot: -5

Results for CC(C)c1nc(SCC(=O)c2ccccc2)c2c(=O)n(C)c(=O)n(C)c2n1 ?
sEH inh: 16; IL1B NFkB inh: 4; sEH act: -13; IL1B cytotox: 16; IL1B NFkB pot: -4

What do the screens show for `CC(=O)N1CCN(c2nc3cc4c(cc3nc2NS(=O)(=O)c2ccccc2)OCCO4)CC1`?
IL1B NFkB inh: -9; IL1B cytotox: -2; IL1B NFkB pot: 9

Results for O=C(CSc1ncccc1-c1nc2ccccc2[nH]1)N1CCN(c2ccccc2F)CC1 ?
sEH inh: -2; IL1B NFkB inh: -15; sEH act: 1; IL1B cytotox: 85*; IL1B NFkB pot: 15

How did CC(C)(C)c1cnnn1-c1ccc(NC(=O)c2ccc3c(c2)OCO3)cc1 do in these assays?
sEH inh: 93*; IL1B NFkB inh: 6; sEH act: -93; IL1B cytotox: -115; IL1B NFkB pot: -6

How did Cc1ccc(N(C)C(=O)N2CCN(c3ccccn3)CC2)cc1 do in these assays?
sEH inh: -1; IL1B NFkB inh: -67; sEH act: 0; IL1B cytotox: 46; IL1B NFkB pot: 67*
